Records with an inconclusive call do not appear. A call without a number means that no potency is given here. Calls of active or inactive are those of the source. The call rests on the fitted dose curve; in most records, active means well fitted curve in the direction sought with a large enough effect; inconclusive means small, poorly fitted or top-dose-only effect, or another doubt; inactive means no such curve, though single readings can be large or run the other way.

The target of the experiment is Metallo-beta-lactamase type 2 (Klebsiella pneumoniae) (UniProt C7C422). Briefly: qHTS to identify inhibitors of the New Delhi Metallo-beta-lactamase (NDM): assay validation screen against the NCATS LOPAC Collection (AID 1794843).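 Further: nitrocefin turnover by NDM-1 measured as 485 nm absorbance at plateau.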 The note with it: NDM-1 enzyme, nitrocefin hydrolysis, absorbance 485 nm; series mostly up to 38.4 µM. In outline: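 NDM-1 at 2 nM final in 50 mM HEPES pH 7.0, 1 uM ZnSO4, 0.01% Tween20, preincubated with LOPAC compounds pinned in DMSO; 50 uM nitrocefin (stock) added. Hydrolysis read as absorbance at 485 nm in the plateau phase.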
Sequence of Metallo-beta-lactamase type 2 (Klebsiella pneumoniae) (C7C422 whole entry, looked up): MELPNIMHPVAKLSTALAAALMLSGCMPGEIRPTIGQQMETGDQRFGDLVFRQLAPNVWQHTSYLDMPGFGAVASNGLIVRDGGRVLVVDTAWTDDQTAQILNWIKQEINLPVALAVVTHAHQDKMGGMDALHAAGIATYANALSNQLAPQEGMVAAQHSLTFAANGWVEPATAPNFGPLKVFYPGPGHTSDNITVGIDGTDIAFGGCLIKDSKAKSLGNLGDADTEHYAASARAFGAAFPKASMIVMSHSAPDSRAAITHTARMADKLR
`CC(N)[C@H](O)c1ccc(O)c(O)c1` (stereo partly drawn): the Potency result is “inactive”.

`C[C@H](Cc1ccc2c(c1)OC(C(=O)O)(C(=O)O)O2)NC[C@H](O)c1cccc(Cl)c1`: the Potency entry is “inactive”.

Take `CC(=O)NBr`: the Potency entry was “inactive”.

Regarding `C=CCN1C[C@@H](C)N([C@H](c2ccc(C(=O)N(CC)CC)cc2)c2cccc(OC)c2)C[C@@H]1C`, the Potency result is “inactive”.

With `CP(=O)(O)C1=CCNCC1`, the Potency entry is “inactive”.

Turning to `Cc1c2ccncc2c(C)c2c1[nH]c1ccccc12`, the Potency entry was “inactive”.

Regarding `CC(C)(C)c1o[nH]c(=O)c1CC(N)C(=O)O` (stereo not drawn), the Potency result was “inactive”.

For `CCCCCCCCCCCCCC(=O)O[C@@H]1[C@@H](C)[C@@]2(O)[C@@H](C=C(CO)C[C@@]3(O)C(=O)C(C)=C[C@@H]23)C2C(C)(C)[C@@]21OC(C)=O` (stereo partly drawn), the Potency result is “inactive”.

Turning to `C[N+]1(C)CCc2cc3c(cc2[C@H]1[C@@H]1OC(=O)c2c1ccc1c2OCO1)OCO3`, the Potency entry is “inactive”.

On to `OCc1cnc[nH]1`, for which the Potency result was “inactive”.

Regarding `CO[C@H]1CC=C2CCN3CCC4=C(CC(=O)OC4)[C@]23C1`, the Potency entry was “inactive”.

`C[N+]1(C)CCN(c2ccccc2)CC1`: the Potency result was “inactive”.

`N[C@@H](Cn1oc(=O)[nH]c1=O)C(=O)O`: the Potency entry is “inactive”.

Regarding `CC(C)NP(=O)(NC(C)C)OP(=O)(NC(C)C)NC(C)C`, the Potency result was “inactive”.

In the case of `CC(=O)OCC1=C(C(=O)O)N2C(=O)[C@@H](NC(=O)CCC[C@@H](N)C(=O)O)[C@H]2SC1`, the Potency entry is “inactive”.

With `CN1CC[C@@]2(C)c3cc(OC(=O)Nc4ccccc4)ccc3N(C)[C@@H]12`, the Potency result is “inactive”.

Take `CN(C(=O)Cc1ccc(Cl)c(Cl)c1)C(CN1CCCC1)c1cccc(OCC(=O)O)c1` (stereo not drawn): the Potency result is “inactive”.

Regarding `COc1ccc2[nH]cc(CCN)c2c1`, the Potency entry was “inactive”.

Source of the values: PubChem BioAssay (NCATS).
